The structures appear in SMILES notation. Compounds without any hit were thinned out: in the full panel of roughly 83,000, 20% have a hit.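 Growth was measured after 48 h exposure to one concentration of compound in 96-well plates. Values under 10 count as active.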 A number with no mark means an inactive call. Activity calls are given as the source filed them.

Data on eight compounds can be found in PubChem BioAssay (NCI).

Some test systems named below: NCI-H23 lung; NCI-H226 lung; NCI-H322M lung; HOP-62 NSCLC; NCI-H460 lung; HOP-92 NSCLC; NCI-H522 lung; A549/ATCC NSCLC; 786-0 renal; COLO 205 colon; DU-145 prostate; K-562 leukemia; MALME-3M melanoma; MDA-MB-231 breast; RXF 393 renal; SF-268 CNS; SF-295 CNS; UACC-257 melanoma; M14 melanoma; SF-539 CNS.
Holding throughout (experiment): NCI-60 one-dose screen, 48 h (100 = growth as untreated, 0 = no growth, -100 = all killed)
Details in all cases: 10 µM unless noted

For `COc1ccc(NC(=O)CSc2nc(-c3ccc(OC)c(OC)c3)cc(-c3cc(OC)c(OC)c(OC)c3)n2)cc1`, the growth with NCI-H23 lung is 101%; in the assay with NCI-H226 lung it was 108%; in the assay with NCI-H322M lung, 90.4%; with HOP-62 NSCLC, 106%; in the assay on NCI-H460 lung, 97.7%; with HOP-92 NSCLC it was 76.8%. The growth is 79.6% with NCI-H522 lung; 95.7% in the assay with A549/ATCC NSCLC; 95.1% in the assay on 786-0 renal; 82.5% with COLO 205 colon; 112% in the assay on DU-145 prostate; 95.7% in the assay on K-562 leukemia. Further, the growth with MALME-3M melanoma is 128%; with MDA-MB-231 breast, 91.9%; with RXF 393 renal it was 101%; in the assay on SF-268 CNS, 102%; in the assay with SF-295 CNS, 126%; in the assay on UACC-257 melanoma, 111%. In addition, in the assay with M14 melanoma, the growth was 102%.

On to `O=c1cc(Cc2ccc([N+](=O)[O-])cc2)[nH]c(=O)[nH]1`, for which the growth in the assay on NCI-H23 lung was 99.2%; with NCI-H226 lung, 107%; with NCI-H322M lung, 112%; with HOP-62 NSCLC, 93.3%; in the assay on NCI-H460 lung, 109%; with HOP-92 NSCLC, 96.1%. Further, the growth in the assay on NCI-H522 lung is 90.5%; with A549/ATCC NSCLC, 106%; in the assay with 786-0 renal, 98.9%; in the assay on COLO 205 colon, 100%; with DU-145 prostate it was 119%; in the assay with K-562 leukemia, 111%. In addition, the growth in the assay with MALME-3M melanoma was 99.9%; in the assay with MDA-MB-231 breast, 110%; in the assay on RXF 393 renal, 109%; in the assay with SF-268 CNS, 106%; in the assay with SF-295 CNS, 122%; in the assay with UACC-257 melanoma, 109%. The growth in the assay on M14 melanoma is 104%.

For `O=C(/C=C/c1cc(-c2ccc3c(c2)OCO3)n[nH]1)c1ccc2c(c1)OCO2`, the growth in the assay with NCI-H23 lung was 94.6%; in the assay on NCI-H226 lung, 89.4%; in the assay on NCI-H322M lung, 86.6%; with HOP-62 NSCLC it was 96.9%; in the assay with NCI-H460 lung, 97.5%; in the assay with HOP-92 NSCLC, 77.7%. Further, the growth is 72% in the assay on NCI-H522 lung; 90.7% in the assay with A549/ATCC NSCLC; 99.2% in the assay on 786-0 renal; 97.7% with COLO 205 colon; 104% in the assay with DU-145 prostate; 82.6% with K-562 leukemia. Besides, the growth in the assay on MALME-3M melanoma is 106%; in the assay with MDA-MB-231 breast, 92.4%; with RXF 393 renal it was 94.4%; with SF-268 CNS it was 93.3%; with SF-295 CNS, 97%; with UACC-257 melanoma, 96.1%. The growth with M14 melanoma was 99.6%.

Regarding `COc1cc(C2CC(c3ccc4c(c3)OCO4)=NN2C=O)cc(OC)c1OC` (configuration not stated), the growth in the assay with NCI-H23 lung is 59.9%; in the assay with NCI-H226 lung, 58.3%; in the assay with NCI-H322M lung, 14.1%; in the assay with HOP-62 NSCLC, 36.7%; in the assay on NCI-H460 lung, 15.3%; in the assay on HOP-92 NSCLC, 74.6%. The growth is -3.85% (active) in the assay on NCI-H522 lung; 46.2% in the assay with A549/ATCC NSCLC; 37.4% in the assay with 786-0 renal; 12.6% with COLO 205 colon; 31.7% in the assay with DU-145 prostate; 17.6% with K-562 leukemia. The growth with MALME-3M melanoma is -3.87% (active); in the assay with MDA-MB-231 breast, 68%; with RXF 393 renal it was 45.7%; in the assay on SF-268 CNS it was 44.8%; with SF-295 CNS it was -1.84% (active); in the assay on UACC-257 melanoma it was 65.3%. For the same compound, the growth in the assay with M14 melanoma is 26.7%.

On to `COc1ccc(C2=Nn3c(nnc3-n3nc(C)cc3C)SC2)cc1`, for which the growth in the assay with NCI-H23 lung is 30.2%; with NCI-H226 lung, 57.4%; with NCI-H322M lung it was 44.6%; with HOP-62 NSCLC, 29.7%; with NCI-H460 lung, 4.1% (active); in the assay on HOP-92 NSCLC, 11.2%. Also, the growth with NCI-H522 lung is -9.16% (active); in the assay on A549/ATCC NSCLC, 10.2%; with 786-0 renal, 17.7%; with COLO 205 colon it was -42.5% (active); with DU-145 prostate, -15.9% (active); with K-562 leukemia, 4.47% (active). Moreover, the growth with MALME-3M melanoma was 49.9%; in the assay on MDA-MB-231 breast, -7.82% (active); in the assay on RXF 393 renal it was 4.22% (active); in the assay with SF-268 CNS it was 29.9%; in the assay on SF-539 CNS, 1.51% (active); in the assay on UACC-257 melanoma, 64.7%. Also, in the assay on M14 melanoma, the growth is 10%.

Consider `COc1cc(-c2nn(-c3cccc(NC(=O)Nc4cccc(C(F)(F)F)c4)c3)cc2-c2ccncc2)ccc1Cl`, for which the growth is -12.4% (active) in the assay with NCI-H23 lung; 4.3% (active) in the assay with NCI-H226 lung; 21.7% in the assay with NCI-H322M lung; -29.8% (active) with HOP-62 NSCLC; -7.91% (active) with NCI-H460 lung; -33.6% (active) with HOP-92 NSCLC. Besides, the growth was -30.8% (active) with NCI-H522 lung; -14% (active) in the assay on A549/ATCC NSCLC; -15% (active) in the assay with 786-0 renal; -88.9% (active) in the assay with COLO 205 colon; 9.75% (active) with DU-145 prostate; 1.6% (active) with K-562 leukemia. Besides, the growth in the assay with MALME-3M melanoma was -32.1% (active); with MDA-MB-231 breast it was -28.8% (active); with RXF 393 renal, -69.8% (active); in the assay on SF-268 CNS, 2.35% (active); with SF-539 CNS, -34.2% (active); in the assay with UACC-257 melanoma, -52.9% (active). Also, in the assay on M14 melanoma, the growth was -61.5% (active).

On to `COc1ccc(N2CCN(Cc3cc(C(=O)/C=C/c4c[nH]c5ccccc45)ccc3O)CC2)cc1`, for which the growth is 102% with NCI-H23 lung; 100% with NCI-H226 lung; 100% with NCI-H322M lung; 89% with HOP-62 NSCLC; 106% in the assay with NCI-H460 lung; 89.9% in the assay with HOP-92 NSCLC. The growth was 95.2% in the assay on NCI-H522 lung; 102% with A549/ATCC NSCLC; 105% with 786-0 renal; 107% in the assay on COLO 205 colon; 114% in the assay on DU-145 prostate; 101% in the assay with K-562 leukemia. Also, the growth in the assay with MALME-3M melanoma is 95.6%; with MDA-MB-231 breast it was 103%; with RXF 393 renal, 104%; in the assay on SF-268 CNS, 101%; with SF-539 CNS it was 96.6%; with UACC-257 melanoma it was 102%. Besides, the growth in the assay on M14 melanoma was 102%.

`COc1cc(-c2nn(-c3cccc(NC(=O)c4cccc(C(F)(F)F)c4)c3)cc2-c2ccncc2)ccc1Cl`: the growth with NCI-H23 lung was 24.7%; in the assay with NCI-H226 lung, 36.2%; in the assay with NCI-H322M lung it was 58.1%; with HOP-62 NSCLC, 22.9%; with NCI-H460 lung, 4.83% (active); in the assay on HOP-92 NSCLC, -5.59% (active). The growth is -42.3% (active) in the assay with NCI-H522 lung; 7.4% (active) in the assay on A549/ATCC NSCLC; 29.8% in the assay with 786-0 renal; 7.11% (active) in the assay with COLO 205 colon; 2.16% (active) with DU-145 prostate; 6.11% (active) with K-562 leukemia. Also, the growth with MALME-3M melanoma is 10.1%; in the assay on MDA-MB-231 breast, 4.67% (active); in the assay with RXF 393 renal, -42.8% (active); with SF-268 CNS it was 30.5%; with SF-539 CNS, -48.8% (active); in the assay with UACC-257 melanoma it was 34.5%. In addition, in the assay on M14 melanoma, the growth is 12.3%.
